ELG1 repair inh – ELG1-dependent DNA repair inhibition; HEK293T ELG1-luciferase reporter, luminescence, 16 h; DNA damage induced by 5-fluorouridine; actives 2.3% (n = 330,000); Potency, µM (series often up to 46.1 µM), without a hit: top-dose activity change, negative = inhibition, actives largely listed as inhibitors; AID 504467; further: potency means the concentration at half of the fitted maximal effect; nearly all actives have a fitted effect of over 55% in size
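HEK293T cells expressing luciferase-tagged ELG1 (2,000/well) received 5-Fluorouridine plus compound or DMSO for 16 hr at 37 °C. Luciferase was read by ONE-Glo luminescence after 30 min at room temperature.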
DT40 TDP1 no CPT – qHTS for Inhibitors of human tyrosyl-DNA phosphodiesterase 1 (TDP1): qHTS in cells in absence of CPT. DT40 Tdp1-/- hTDP1 cells, no CPT, ATP luminescence, 48 h. Potency, µM (titrated, usually from 46.2 µM), inactives show at the top dose activity change, negative = growth inhibition, most hits filed as inhibitors. actives 15% (n = 420,000). AID 686978, 2013; further: potency means the concentration at half of the fitted maximal effect; nearly all actives have a fitted effect of over 55% in size
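Readout: luminescence from CellTiter-Glo after 30 min in the dark at RT. Cells: DT40 Tdp1-/- with stable hTDP1, 400/well. Exposure: compounds alone, ≥48 hr, 37 °C.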
Gal4-VP16 FLuc – inhibits Gal4-VP16 luciferase reporter, ROR gamma counter-screen | Drosophila S2 Gal4-VP16 UAS-luciferase, luminescence, 20 h | Potency, µM (titrated, usually from 53.6 µM), inactives show at the highest dose activity, negative = inhibition, most hits filed as inhibitors | actives 3.5% (n = 310,000);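 further: Gal4-VP16 expression switched on by copper sulfate through the metallothionein promoter; potency means the concentration at half of the fitted maximal effect; nearly all actives have a fitted effect of over 50% in size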
IL1B secr inh – inhibitors of inflammasome signaling (IL-1 beta secretion) | actives 4.7% (n = 360,000) | THP-1 LPS/ATP IL-1B secretion, AlphaLISA, 16 h; hits give low values | activity change, % at 57.5 µM; in the data active means activity change below about -50%; inconclusive means mostly about -30% to -49%
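THP-1 cells pretreated 1 hr with compounds (up to 57.5 uM final), then stimulated with LPS (250 ng/mL final) plus ATP (1.25 mM final); secreted IL-1B measured by AlphaLISA after 16 hr, decreased signal indicating inhibition.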
DT40 TDP1 CPT – DT40-hTDP1 cell growth loss with CPT. chicken DT40 Tdp1-/-;hTDP1 cells + 20 nM CPT, ATP luminescence, 48 h. Potency, µM (top dose mostly 46.2 µM), for inactives: at the highest dose activity change, negative = growth inhibition, hits mostly inhibitors. actives 12% (n = 420,000); further: potency means the concentration at half of the fitted maximal effect; nearly all actives have a fitted effect of over 55% in size
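Chicken DT40 Tdp1-/- cells stably complemented with human TDP1 were seeded at 400 cells/well in medium containing 20 nM camptothecin, exposed to pin-transferred compounds, and grown at 37 °C for at least 48 hr. Viability was read as ATP luminescence.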
RORgamma inh – ROR gamma (mouse) transcription inhibition. Drosophila S2 Gal4-RORgamma UAS-luciferase reporter, 20 h. actives 5.4% (n = 310,000). P51450. AID 2551. Potency, µM (highest dose often 53.6 µM), inactives show at the top dose activity change, negative = inhibition, usual class: inhibitors; further: potency means the concentration at half of the fitted maximal effect; nearly all actives have a fitted effect of over 60% in size
Target sequence (P51450 whole entry, looked up, the tested form may be a part): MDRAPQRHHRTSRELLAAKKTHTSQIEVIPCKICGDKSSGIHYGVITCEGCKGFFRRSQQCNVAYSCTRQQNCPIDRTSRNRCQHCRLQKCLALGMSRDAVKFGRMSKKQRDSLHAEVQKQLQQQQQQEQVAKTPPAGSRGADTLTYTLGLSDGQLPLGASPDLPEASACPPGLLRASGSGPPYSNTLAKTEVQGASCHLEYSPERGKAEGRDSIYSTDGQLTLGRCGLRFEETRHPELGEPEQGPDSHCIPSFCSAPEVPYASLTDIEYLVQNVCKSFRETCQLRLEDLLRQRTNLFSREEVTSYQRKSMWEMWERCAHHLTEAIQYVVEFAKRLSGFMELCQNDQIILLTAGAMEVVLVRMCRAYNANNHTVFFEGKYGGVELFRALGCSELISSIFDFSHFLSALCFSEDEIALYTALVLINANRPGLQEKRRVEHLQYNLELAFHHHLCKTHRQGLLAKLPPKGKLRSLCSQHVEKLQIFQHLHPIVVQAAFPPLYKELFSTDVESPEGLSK
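In this cell-based reporter format, copper sulfate (700 uM final) drives Gal4–ROR gamma fusion expression from a metallothionein promoter in Drosophila Schneider cells; compounds preincubated 1 hr, reporter read after 20 hr at ambient temperature.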
The depositor's hits bear a star; [ ] = remark or other dose. Compounds with a hit are over-represented: about 21% of the library has one in this group of screens. Unless noted, the call rests on the fitted dose curve; in most records, active means well fitted curve in the direction sought with a large enough effect; inconclusive means small, poorly fitted or top-dose-only effect, or another doubt; inactive means no such curve, though single readings can be large; an effect the other way counts as inactive or inconclusive. On the % scale 0 is the no-effect control and ±100 the full control effect.

`COc1ccc(C(=O)NC(CCSC)C(=O)NCc2nnc3ccccn23)cc1` (configuration not stated) gave ELG1 repair inh 10%, DT40 TDP1 no CPT -2%, IL1B secr inh -11 and DT40 TDP1 CPT inconclusive.
Cc1ccc(Oc2nc3c(C)cccn3c(=O)c2/C=C(\C#N)C(N)=O)cc1 was read as ELG1 repair inh inconclusive, DT40 TDP1 no CPT 13µM*, Gal4-VP16 FLuc -6%, IL1B secr inh inconclusive, DT40 TDP1 CPT inconclusive and RORgamma inh -16%.
For Cc1cccc2sc(N)nc12 the results were Gal4-VP16 FLuc 6% and RORgamma inh 5%.
N/C(=N\OC(=O)COc1ccccc1Cl)c1ccccn1 was read as ELG1 repair inh inconclusive, DT40 TDP1 no CPT 1%, Gal4-VP16 FLuc inconclusive, IL1B secr inh -14, DT40 TDP1 CPT 7% and RORgamma inh inconclusive.
`CCN(CC(=O)Nc1ccccc1C(=O)Nc1ccccc1)Cc1nc2ccccc2c(=O)[nH]1` gave ELG1 repair inh 10µM*, DT40 TDP1 no CPT -1%, Gal4-VP16 FLuc inconclusive, IL1B secr inh 57, DT40 TDP1 CPT 11% and RORgamma inh 3.5µM*.
CC1=C([N+](=O)[O-])C(c2ccc(Cl)cc2)NC(=O)N1C (configuration not stated) was read as ELG1 repair inh 1%, DT40 TDP1 no CPT 5.8µM*, Gal4-VP16 FLuc -1%, IL1B secr inh 34, DT40 TDP1 CPT 6.5µM* and RORgamma inh -15%.
COc1cccc(C(=O)N2N=C(c3cccc(OC)c3)CC2(O)C(F)(F)F)c1 (configuration not stated) was read as ELG1 repair inh 9%, DT40 TDP1 no CPT inconclusive, Gal4-VP16 FLuc -18%, IL1B secr inh -2, DT40 TDP1 CPT inconclusive and RORgamma inh 11µM*.
Screening CCOC(=O)[C@]1(C(NC(=O)OC)c2ccco2)CCCC1=O (some centres not stated) returned Gal4-VP16 FLuc 0%[10 µM] and RORgamma inh -17%[10 µM].
`COc1ccccc1/C=C/C=N/NC(=O)c1cc(-c2ccc(C)o2)[nH]n1` gave ELG1 repair inh inconclusive, DT40 TDP1 no CPT inconclusive, Gal4-VP16 FLuc inconclusive, IL1B secr inh -23, DT40 TDP1 CPT inconclusive and RORgamma inh 13µM*.
CCOc1ccc(NS(=O)(=O)c2ccc3[nH]cc(C(=O)N4CCCCCC4)c(=O)c3c2)cc1 was read as DT40 TDP1 no CPT 5% and DT40 TDP1 CPT 3%.
Screening O=C(Nc1c2c(nc3ccccc13)CCCC2)c1ccccc1Cl returned ELG1 repair inh 0%, DT40 TDP1 no CPT -8%, Gal4-VP16 FLuc -3%, IL1B secr inh 49, DT40 TDP1 CPT 16% and RORgamma inh 4%.
NNC(=O)c1cccc(Cn2cc(Br)c([N+](=O)[O-])n2)c1 was read as ELG1 repair inh -22%, DT40 TDP1 no CPT inconclusive, Gal4-VP16 FLuc -8%, IL1B secr inh -17, DT40 TDP1 CPT inconclusive and RORgamma inh -37%.
For Cc1c(/C=C/c2ccnc3ccccc23)ccc(N(C)C)c1C the results were DT40 TDP1 no CPT 11µM* and DT40 TDP1 CPT inconclusive.
For O=C(Nc1ccc(Br)cc1F)N1CCC2(CC1)Oc1ccccc1C(=O)N2Cc1ccccc1F the results were DT40 TDP1 no CPT 16µM* and DT40 TDP1 CPT inconclusive.
Screening O=C(Nc1cccc(C(F)(F)F)c1)Nc1ccc2snnc2c1 returned DT40 TDP1 no CPT 5.2µM* and DT40 TDP1 CPT 3.7µM*.
Screening Cc1ccc(/C=N/NC(=O)c2ccccc2OCc2ccc(F)cc2)o1 returned ELG1 repair inh 18µM*, DT40 TDP1 no CPT 2.9µM*, Gal4-VP16 FLuc 3%, IL1B secr inh 0, DT40 TDP1 CPT 5.8µM* and RORgamma inh 2%.
For CC(C)COc1ccc(C(=O)N(Cc2ccc(N(C)C)cc2)Cc2ccco2)cc1 the results were DT40 TDP1 no CPT 15µM* and DT40 TDP1 CPT 18µM*.
For CN(C)CCCNC(=O)c1ccc(-c2cc3nc(NCc4cccnc4)n(C)c(=O)c3s2)cc1 the results were DT40 TDP1 no CPT 0%, IL1B secr inh -4 and DT40 TDP1 CPT -27%.
For O=C(NNC1=NCCCCC1)c1cccc([N+](=O)[O-])c1 the results were ELG1 repair inh 9%, DT40 TDP1 no CPT -3%, Gal4-VP16 FLuc -12%, IL1B secr inh 2, DT40 TDP1 CPT 7% and RORgamma inh -4%.
Cc1c(-c2ccc(Cl)cc2)c(=O)oc2c(CN3CCN(C)CC3)c(O)ccc12 was read as DT40 TDP1 no CPT 23µM* and DT40 TDP1 CPT inconclusive.
`CCCn1c(N)c(C(=O)CSc2nnc(-c3ccco3)n2Cc2ccccc2)c(=O)[nH]c1=O` gave ELG1 repair inh 15µM*, DT40 TDP1 no CPT inconclusive, Gal4-VP16 FLuc -3%, IL1B secr inh 0, DT40 TDP1 CPT -2% and RORgamma inh -36%.
For O=C1CN(C(=O)CSc2nc3ccccc3c(=O)n2CC2CCCO2)c2ccccc2N1 (configuration not stated) the results were ELG1 repair inh -14%, DT40 TDP1 no CPT -7%, Gal4-VP16 FLuc 4%, IL1B secr inh -19, DT40 TDP1 CPT -2% and RORgamma inh 34%.
CCOc1cc(N2CCOCC2)c(OCC)cc1NC(=O)[C@H](C)N1C(=O)C2CC=CCC2C1=O (some centres not stated) was read as ELG1 repair inh 2%, DT40 TDP1 no CPT 12µM*, Gal4-VP16 FLuc 4%, IL1B secr inh 28, DT40 TDP1 CPT -3% and RORgamma inh -2%.
For O=C(/C=C/c1ccc(Cl)cc1)NC(=S)Nc1ccccc1C(=O)O the results were ELG1 repair inh -3%, DT40 TDP1 no CPT inconclusive, Gal4-VP16 FLuc 0%, IL1B secr inh 0, DT40 TDP1 CPT inconclusive and RORgamma inh 9%.
Cn1ncc([N+](=O)[O-])c1C(=O)Nc1ccn(Cc2ccccc2F)n1 was read as ELG1 repair inh 3%, DT40 TDP1 no CPT -1%, Gal4-VP16 FLuc 13%, IL1B secr inh 15, DT40 TDP1 CPT -5% and RORgamma inh 19%.
Screening Cc1c(Cl)cccc1NC(=S)N(Cc1cccs1)C1CCCC1 returned ELG1 repair inh -11%, DT40 TDP1 no CPT -24%, Gal4-VP16 FLuc inconclusive, IL1B secr inh 19, DT40 TDP1 CPT 5% and RORgamma inh 11µM*.
CC(C)S(=O)(=O)c1csc(NC(=O)Nc2cccc([N+](=O)[O-])c2)c1Cl was read as ELG1 repair inh -17%, DT40 TDP1 no CPT 15µM*, Gal4-VP16 FLuc -22%, IL1B secr inh -17, DT40 TDP1 CPT 16µM* and RORgamma inh inconclusive.
For CC(=O)Nc1ccc(S(=O)(=O)Nc2nc(CN3CCOCC3)nc3sc4c(c23)CCCC4)cc1 the results were ELG1 repair inh -23%, DT40 TDP1 no CPT inconclusive, Gal4-VP16 FLuc 18%, IL1B secr inh -4, DT40 TDP1 CPT -5% and RORgamma inh -2%.
`CC(=O)N/C(=C\c1ccccc1)C(=O)OCC(=O)Nc1cc(S(=O)(=O)N(C)C)ccc1Cl` gave ELG1 repair inh -11%, DT40 TDP1 no CPT -29%, IL1B secr inh -24 and DT40 TDP1 CPT inconclusive.
